Screens deposited in PubChem by several laboratories.
Hits are enriched below; roughly 2.5% of the tested compounds scored in any of these assays.
Jurkat NFkB inh: inhibitors of induced NF-kB luciferase reporter, primary screen, TCR NF-kB activation inhibitor project, cell-based, luminescence, uHTS | Jurkat, PMA/ionomycin-induced NF-kB luciferase reporter | inhibition, % at 4 µM | AID 435003, 2010 | 0.53% of 330,000 active; in the data active = inhibition above about 50%
KLF5 inhibitor: KLF5 expression inhibitors, primary screen, DLD-1 cells, luminescence; DLD-1 KLF5 promoter-luciferase reporter; inhibition, % at 5 µM; 0.23% of 290,000 active; AID 1700, 2009;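 active = inhibition above a per-plate limit of that plate's mean compound inhibition plus 3 SD, cut at about 60% in these data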;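 note: higher means less KLF5 promoter-driven luciferase light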
ANO1 activ: TMEM16A chloride channel activators or potentiators, primary screen, cell-based, HTS. HEK293 TMEM16A/YFP-H148Q/I152L, iodide quench fluorescence; active compounds read low. B-score at 10 µM. 0.3% of 340,000 active;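 active = fluorescence-ratio B-score plate-corrected deviation score at least 3 library SD below zero, with starting fluorescence score within 5 deviations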;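 note: channel opened by trigger with iodide after compound preincubation; score built on the fluorescence ratio of max minus min over baseline; more negative score means more quench and so TMEM16A activation or potentiation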
TMEM16A inh: TMEM16A chloride channel inhibitors, primary screen, cell-based, HTS | Anoctamin-1 (Mus musculus), Q8BHY3 | normalized B-score (activity score, 25-100; higher = stronger inhibition) at 10 µM | HEK293 TMEM16A/YFP iodide influx fluorescence, ionomycin | 1.2% of 310,000 active;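 active = ratio plate-corrected score three or more library SD toward inhibition, starting fluorescence score within five deviations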;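 note: score derived from kinetic fluorescence span divided by baseline fluorescence per well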
697 NFkB inh: inhibitors of PMA/ionomycin-induced NF-kB reporter, 697 cells, primary screen, B-cell NF-kB inhibitor project, cell-based, luminescence, uHTS; 0.33% of 330,000 active; inhibition, % at 4 µM; 697 B-cell NF-kB luciferase reporter, 16 h; in the data active = inhibition above about 35%
aSyn UTR inh: MLPCN primary screen, SNCA 5' untranslated region; AID 1813, 2009; alpha-synuclein 5'UTR reporter, inhibitor activity; 0.82% of 300,000 active; inhibition, % (tested at 7.5 µM); in the data active = inhibition above about 60%;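 note: H4 neuroglioblastoma cells stably carrying SNCA 5'UTR luciferase fusion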
Jurkat NFkB conf: PMA/ionomycin-induced NF-kB reporter inhibitors, Jurkat retest, confirmation, T-cell NF-kB inhibitor project, cell-based, luminescence, single concentration; shares compounds with Jurkat NFkB inh; Jurkat NF-kB luciferase, 16 h; inhibition, % at 4 µM; 27% of 2,700 active; AID 435020, 2010;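 active = inhibition reaching about 45% at 4 µM in either replicate, limit read from the data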
Hits are given with their value; n = inactive; x = no result shown.

SMILES | Jurkat NFkB inh | KLF5 inhibitor | ANO1 activ | TMEM16A inh | 697 NFkB inh | aSyn UTR inh | Jurkat NFkB conf
CCN(CC(=O)NCc1ccc(F)cc1)C(=O)c1ccc2c(c1)OCO2 | n | x | n | x | n | x | x
CCOc1ccc(N/C(N)=N/c2nc(CSc3nnc(C)s3)cc(=O)[nH]2)cc1 | 74 | n | n | n | n | 84 | 50
CCOC(=O)N1CCN(c2c(NCc3ccc(F)cc3)c(=O)c2=O)CC1 | 61 | n | n | n | n | n | n
CC(C)N(C)Cc1nnnn1CC(=O)NCCc1cccc(C(F)(F)F)c1 | n | n | n | n | n | n | x
CC1CCC(NC(=O)c2cccc(S(=O)(=O)N3CCN(c4ccc(F)cc4)CC3)c2)CC1 (stereo unspecified) | n | x | n | n | n | n | x
O=C(Nc1ccc2c(c1)CCC2)c1cccc(OC(F)F)c1 | n | x | n | n | n | n | n
Cc1ccc2nc(N/C(=N/S(=O)(=O)c3ccc(F)cc3)c3ccccc3)sc2c1 | n | n | n | n | n | n | x
CSc1ccc(CN2CCN(C(=O)c3ccc([N+](=O)[O-])cc3)CC2)cc1 | 53.4 | n | n | n | n | n | n
COc1cc(C(=O)Nc2ccc3c(c2)ncn3C)cc(OC)c1OC | 52 | n | n | n | n | n | n
COC(c1ccccc1)c1nnc(CCC(=O)NCCC(C)C)o1 (stereo unspecified) | n | n | n | n | n | n | x
c1ccc2nc(-c3ccc4c(c3)OCO4)ccc2c1 | n | n | n | n | n | n | n
CCCN1CCN(C(=O)CS(=O)(=O)Cc2nc(-c3cccc(OC)c3)oc2C)CC1 | n | n | n | n | n | n | x
Cc1cccc(-c2sc(Nc3ccccc3)n[n+]2-c2ccc(F)cc2)c1 | n | n | n | n | n | n | x
CCOC(=O)c1sc(NC(=O)c2cccs2)cc1C | n | n | n | n | n | n | n
CC(Oc1ccc(Br)cc1)C(=O)Nc1ccncc1 (stereo unspecified) | n | n | n | n | n | n | x
C=CCOc1ccc(C2/C(=C(\O)c3ccc4c(c3)CC(C)O4)C(=O)C(=O)N2CCN2CCOCC2)cc1OCC (stereo unspecified) | n | n | n | n | n | n | x
CCn1c2ccccc2c2cc(NC(=O)c3cc(OC)cc(OC)c3)ccc21 | 60 | n | n | n | n | 101 | n
CC[n+]1c(/C=C/c2ccc(OC)c(OC)c2)ccc2ccccc21 | n | n | n | n | n | n | n
COc1cc(NS(=O)(=O)c2ccc(C)cc2)c2ncccc2c1 | 100 | n | n | n | n | 69 | 62
CC(C)(C)c1ccc(NC(=O)c2ccccc2)c([N+](=O)[O-])c1 | n | n | n | n | n | n | n
Cc1ccc(N(Cc2ccccc2)C(=O)c2cc(S(=O)(=O)N3CCOCC3)ccc2C)cc1 | n | x | n | n | n | n | x
COc1ccccc1CNS(=O)(=O)c1ccc(S(=O)(=O)NC2CC2)cc1 | n | n | n | n | n | n | x
Cc1ccc(C(=O)Nc2ccc(Cl)cc2C)c(Cl)c1 | n | n | n | n | n | n | n
Cc1cc(C(=O)OCC(=O)Nc2nc(-c3ccccc3)cs2)c(C)o1 | n | n | n | n | n | n | x
O=C(Nc1ccc2c(c1)CCC2)Nc1ccc(F)cc1F | n | n | n | n | n | n | n
SMILES | Jurkat NFkB inh | KLF5 inhibitor | ANO1 activ | TMEM16A inh | 697 NFkB inh | aSyn UTR inh | Jurkat NFkB conf
COc1ccc(/C=C2/C(=O)N(c3ccccc3)N=C2C)cc1OC | n | n | n | n | n | n | x
O=C(Nc1ccc(S(=O)(=O)N2CCCCC2)cc1)c1ccc(CN2CCc3ccccc3C2)cc1 | 79.7 | n | n | n | n | n | 77.7
COCCCNC(=O)C1CCC(CNS(=O)(=O)c2ccc3c(c2)CC(C)N3C(=O)C2CC2)CC1 (stereo unspecified) | n | n | n | n | n | n | x
Cc1nc(SCC(=O)NCc2ccc3c(c2)OCO3)nc(C)c1C | n | x | n | x | n | x | x
N#Cc1cc2cc3c(cc2nc1SCC(=O)N1CCCC1)OCCO3 | n | n | n | n | n | n | n
CN(c1ccccc1)S(=O)(=O)c1ccc(Cl)c(C(=O)Nc2ccccc2N2CCOCC2)c1 | n | x | n | x | n | x | x
Cc1ccccc1-n1ncc2c1CC(C)(C)CC2NC(=O)c1snnc1C (stereo unspecified) | n | n | n | n | n | n | x
CCOc1ccc2oc(C(=O)Nc3cc(C)ccn3)c(C)c2c1 | n | x | n | n | n | n | n
CC(=O)Nc1ccc(S(=O)(=O)NCCC(=O)NCCCc2ccccc2)cc1 | n | x | n | x | n | x | x
O=C(/C=C/c1ccccc1)c1c[nH]c2ccccc12 | n | n | n | n | n | n | n
COc1ccccc1N=C(C)C1=C(O)CC(c2ccccc2)CC1=O (stereo unspecified) | 69 | n | n | n | n | 122 | n
CCC(=O)Nc1c(C(=O)Nc2ccc3c(c2)OCCO3)oc2ccccc12 | n | n | n | n | n | n | x
C=C1C(=O)[C@@]23[C@H](O)C[C@@H]4C(C)(C)CC[C@H](O)[C@@]4(C)[C@@H]2CC[C@@H]1[C@H]3O | 71.4 | n | n | n | n | n | n
CCn1ncc(Cl)c1C(=O)Nc1ccc2c(c1)CCC2 | n | n | n | n | n | n | x
COc1ccc(/C=N/OCC(=O)Nc2cc(C)on2)cc1OC | n | n | n | n | n | n | x
Cn1c(=O)c2ccccc2n(Cc2cccc(F)c2)c1=O | n | n | n | n | n | n | x
Fc1cccc(F)c1CSc1nc2ccccc2[nH]1 | n | n | n | n | n | n | n
COc1ccc(S(=O)(=O)N2CCN(Cc3ccco3)CC2)cc1 | n | n | n | n | n | n | x
COc1ccc(C(=O)Nc2ccc(Cl)cc2C(=O)NCc2ccco2)cc1 | 52 | n | n | n | n | n | n
Cc1noc(C)c1S(=O)(=O)N(C)C[C@H]1Oc2c(NC(=O)C3CCCCC3)cccc2C(=O)N([C@H](C)CO)C[C@@H]1C | n | x | x | x | n | x | x
O=C(C[C@H]1C[C@H](C(=O)N2CCOCC2)[C@@]2(CCC3CCCC3)c3[nH]c4cc(-c5ccco5)ccc4c3CCN2C1=O)NCc1ccco1 | x | x | x | x | n | x | x
CC1CCN(c2ccc([N+](=O)[O-])cn2)CC1 | n | n | n | n | n | n | x
COc1cc(/C=C2\SC(=Nc3ccc(O)cc3)NC2=O)cc(OC)c1OC | 59 | n | x | n | n | n | n
C/C(=N\Nc1nc(C(C)(C)C)cs1)c1ccccc1 | n | n | n | n | n | n | n
COC1c2ccccc2C(=O)N1CCc1ccc(Cl)cc1 (stereo unspecified) | n | n | n | n | n | n | x
COc1ccc(CNC(=O)CCC(=O)N2CCN(S(=O)(=O)c3cc([N+](=O)[O-])ccc3C)CC2)cc1 | n | x | n | x | n | x | x
Cc1ccc(Nc2ncnc3sc(C)c(C)c23)cc1 | n | n | n | n | n | n | x
Cc1ccc(/C=C2/SC(=S)N(CCC(=O)N3CCOCC3)C2=O)cc1 | n | n | n | n | n | n | x
